# Records with an inconclusive call do not appear. Activity calls are given as the source filed them. Unless noted, calls come from the whole dose curve.
# Legend:
# [1] = target: Estrogen receptor (Homo sapiens) (UniProt P03372); test: qHTS assay for small molecule antagonists of estrogen receptor alpha signaling (AID 588513; active = well fitted curve in the direction sought with a large enough effect in the signal ratio, with a control signal flat, not every such curve was filed as active; the % refers to the signal ratio; note: % is set by controls: 0 for no effect and ±100 for the full control effect)
# Estrogen receptor (Homo sapiens), sequence (P03372 whole entry, looked up): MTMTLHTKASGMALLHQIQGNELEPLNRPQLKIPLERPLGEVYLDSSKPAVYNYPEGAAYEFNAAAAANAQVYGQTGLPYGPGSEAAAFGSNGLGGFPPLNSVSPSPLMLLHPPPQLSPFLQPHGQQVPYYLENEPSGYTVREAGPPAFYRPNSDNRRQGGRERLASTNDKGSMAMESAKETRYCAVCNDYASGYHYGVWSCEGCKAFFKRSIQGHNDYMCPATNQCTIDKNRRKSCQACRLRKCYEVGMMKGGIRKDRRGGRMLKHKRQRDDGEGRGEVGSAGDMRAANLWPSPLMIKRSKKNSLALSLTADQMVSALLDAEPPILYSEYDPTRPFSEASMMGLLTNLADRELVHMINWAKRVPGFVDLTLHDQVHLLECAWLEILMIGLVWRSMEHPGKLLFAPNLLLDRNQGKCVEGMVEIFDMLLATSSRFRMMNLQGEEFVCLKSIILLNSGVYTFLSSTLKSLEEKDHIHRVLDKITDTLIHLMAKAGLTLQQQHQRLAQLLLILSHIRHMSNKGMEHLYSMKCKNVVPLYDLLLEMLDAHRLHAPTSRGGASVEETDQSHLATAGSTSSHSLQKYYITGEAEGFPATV
# Procedure, shortened: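 Beta-lactamase reporter, antagonist mode, HEK 293 GripTite cells; 0.5nM E2 stimulus, 18 h, 37 C; CCF4 dye 2 h RT; fluorescence. IC50 and efficacy from Hill fits, normalized to E2 and DMSO.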
# [2] = target: Estrogen receptor (Homo sapiens) (UniProt P03372); test: qHTS assay for small molecule agonists of estrogen receptor alpha signaling (AID 588514);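 note: 0% = vehicle only and 100% = reference agonist; nearly all actives have a fitted effect of over 70% in size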
# Procedure, shortened: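 Fluorescence from CCF4 cleavage reports ER-alpha-driven beta-lactamase expression in HEK 293 cells treated 18 hrs at 37 C. Data normalized to 17-beta-estradiol (20 nM) and DMSO, fitted to Hill equation.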
# [3] = target: Androgen receptor (Homo sapiens) (UniProt P10275); test: qHTS assay for small molecule agonists of androgen receptor signaling (AID 588515; active = well fitted curve in the direction sought with a large enough effect in the signal ratio, with a control signal flat; the % refers to the signal ratio; note: % is set by controls: 0 for no effect and ±100 for the full control effect); settings: AR-UAS-bla HEK293, beta-lactamase ratio, agonist 16 h; activation: stronger effect = higher value
# Androgen receptor (Homo sapiens), sequence (P10275 whole entry, looked up): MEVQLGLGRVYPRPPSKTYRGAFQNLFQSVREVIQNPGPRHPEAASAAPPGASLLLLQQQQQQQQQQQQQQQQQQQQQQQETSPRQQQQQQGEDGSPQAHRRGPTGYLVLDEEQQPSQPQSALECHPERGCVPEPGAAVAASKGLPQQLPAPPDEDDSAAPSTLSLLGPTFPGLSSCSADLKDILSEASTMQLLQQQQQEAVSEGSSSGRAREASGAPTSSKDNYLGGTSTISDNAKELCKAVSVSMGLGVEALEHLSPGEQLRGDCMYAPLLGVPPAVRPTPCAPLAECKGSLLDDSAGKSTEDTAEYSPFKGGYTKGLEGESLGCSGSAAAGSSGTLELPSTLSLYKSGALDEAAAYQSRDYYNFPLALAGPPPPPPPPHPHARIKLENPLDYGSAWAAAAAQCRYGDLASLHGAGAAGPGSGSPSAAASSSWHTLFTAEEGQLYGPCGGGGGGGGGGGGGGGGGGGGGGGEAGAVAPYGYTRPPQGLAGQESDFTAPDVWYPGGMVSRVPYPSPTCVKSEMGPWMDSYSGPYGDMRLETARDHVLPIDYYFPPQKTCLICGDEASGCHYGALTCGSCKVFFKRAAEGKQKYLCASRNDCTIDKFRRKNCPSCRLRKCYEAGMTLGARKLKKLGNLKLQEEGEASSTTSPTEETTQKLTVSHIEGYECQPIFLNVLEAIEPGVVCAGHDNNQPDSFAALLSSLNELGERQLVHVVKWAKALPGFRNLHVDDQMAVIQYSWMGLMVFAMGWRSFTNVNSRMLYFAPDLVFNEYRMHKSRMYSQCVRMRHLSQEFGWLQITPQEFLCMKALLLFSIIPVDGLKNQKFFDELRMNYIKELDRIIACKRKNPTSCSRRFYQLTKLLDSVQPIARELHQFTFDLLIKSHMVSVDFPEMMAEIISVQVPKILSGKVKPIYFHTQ
# Procedure, shortened: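 Stimulation of an AR-responsive β-lactamase reporter in GripTite HEK293 cells was measured after 16 h compound exposure at 37 °C, via CCF4 fluorescence after 2 h RT. EC50 from Hill fits, normalized to R1881 at 30 nM.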
# [4] = target: Androgen receptor (Homo sapiens) (UniProt P10275); test: qHTS assay for small molecule antagonists of androgen receptor signaling (AID 588516; active = well fitted curve in the direction sought with a large enough effect in the signal ratio, with a control signal flat, not every such curve was filed as active; the % refers to the signal ratio; note: % is set by controls: 0 for no effect and ±100 for the full control effect)
# Procedure, shortened: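 HEK293 AR-UAS-bla cells, 10% dialyzed FBS medium; cpd titration + R1881 10 nM final, 16 h 37 C; CCF4 2 h RT; FRET ratio; IC50/efficacy via Hill fit.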
# [5] = target: Bile acid receptor (Homo sapiens) (UniProt Q96RI1); test: qHTS assay for small molecule antagonists of farnesoid X receptor signaling (AID 588526); note: % is set by controls: 0 for no effect and ±100 for the full control effect
# Bile acid receptor (Homo sapiens), sequence (Q96RI1 whole entry, looked up): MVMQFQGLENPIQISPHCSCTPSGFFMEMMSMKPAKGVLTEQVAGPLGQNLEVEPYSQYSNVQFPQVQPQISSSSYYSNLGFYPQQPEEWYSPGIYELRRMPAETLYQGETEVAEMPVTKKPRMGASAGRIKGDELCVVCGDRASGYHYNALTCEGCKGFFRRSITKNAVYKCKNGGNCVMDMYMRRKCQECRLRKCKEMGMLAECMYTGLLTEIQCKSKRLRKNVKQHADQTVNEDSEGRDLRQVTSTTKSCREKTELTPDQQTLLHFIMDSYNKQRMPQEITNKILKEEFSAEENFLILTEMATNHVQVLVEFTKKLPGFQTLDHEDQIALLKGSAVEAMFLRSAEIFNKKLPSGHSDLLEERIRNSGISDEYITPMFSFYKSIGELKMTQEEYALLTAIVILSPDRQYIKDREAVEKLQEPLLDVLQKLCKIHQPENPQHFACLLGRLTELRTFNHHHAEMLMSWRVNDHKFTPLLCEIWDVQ
# Procedure, shortened: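 Beta-lactamase reporter antagonist mode: HEK293T FXR-UAS-bla cells, titrated compound, CDCA stimulation, 16 h 37 C, CCF4 dye 2 h RT. Data normalized to CDCA 50 uM and DMSO; Hill-fit IC50.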
# [6] = target: Glucocorticoid receptor (Homo sapiens) (UniProt P04150); test: qHTS assay for small molecule agonists of glucocorticoid receptor signaling (AID 588532; active = well fitted curve in the direction sought with a large enough effect in the signal ratio, with a control signal flat; the % refers to the signal ratio;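 note: 100% = dexamethasone at 0.1 µM and 0% = DMSO only wells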); settings: HeLa MMTV-bla, beta-lactamase ratio, agonist, 18 h; stronger effect = higher value; percent of dexamethasone control, DMSO zero
# Glucocorticoid receptor (Homo sapiens), sequence (P04150 whole entry, looked up): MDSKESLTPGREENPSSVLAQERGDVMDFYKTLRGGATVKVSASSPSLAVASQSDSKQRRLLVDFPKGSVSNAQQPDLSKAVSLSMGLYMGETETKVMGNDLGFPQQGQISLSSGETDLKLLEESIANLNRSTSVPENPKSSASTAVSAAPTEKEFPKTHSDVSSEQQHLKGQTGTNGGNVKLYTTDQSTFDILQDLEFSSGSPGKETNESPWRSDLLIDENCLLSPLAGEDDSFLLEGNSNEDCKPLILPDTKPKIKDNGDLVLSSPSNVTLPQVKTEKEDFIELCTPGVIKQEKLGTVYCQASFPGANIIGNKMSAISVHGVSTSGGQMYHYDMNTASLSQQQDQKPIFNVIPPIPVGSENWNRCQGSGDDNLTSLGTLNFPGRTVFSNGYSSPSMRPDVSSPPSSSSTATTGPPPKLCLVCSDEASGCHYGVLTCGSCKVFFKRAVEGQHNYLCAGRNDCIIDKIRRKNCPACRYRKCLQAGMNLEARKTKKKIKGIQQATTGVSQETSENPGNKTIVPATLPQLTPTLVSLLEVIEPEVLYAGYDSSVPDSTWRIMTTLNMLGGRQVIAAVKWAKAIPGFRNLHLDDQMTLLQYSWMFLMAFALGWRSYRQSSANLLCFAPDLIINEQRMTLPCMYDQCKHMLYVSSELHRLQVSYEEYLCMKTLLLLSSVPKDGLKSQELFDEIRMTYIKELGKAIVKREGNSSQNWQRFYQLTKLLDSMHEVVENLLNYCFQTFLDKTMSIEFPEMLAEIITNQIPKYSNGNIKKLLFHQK
# Procedure, shortened: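 Using MMTV-bla HeLa cells in medium with 1% stripped FBS and 25 mM HEPES, compounds were titrated and incubated overnight-length (18 h). Beta-lactamase cleavage of CCF4 was quantified by dual-emission fluorescence.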
# [7] = target: Glucocorticoid receptor (Homo sapiens) (UniProt P04150); test: qHTS assay for small molecule antagonists of glucocorticoid receptor signaling (AID 588533; active = well fitted inhibition curve with a large enough effect in the signal ratio, with a control signal flat, not every such curve was filed as active; the % refers to the signal ratio)
# Procedure, shortened: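 Antagonist-mode qHTS: compound titrations added to GRE-bla HeLa cells, then dexamethasone 2 nM final; 18 h, 37 C. CCF4 FRET fluorescence normalized to dexamethasone and DMSO; IC50 from Hill fit.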
# [8] = qHTS assay for small molecule antagonists of peroxisome proliferator-activated receptor delta signaling (AID 588535; active = well fitted inhibition curve with a large enough effect in the signal ratio, with a control signal flat, not every such curve was filed as active; the % refers to the signal ratio;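 for max response: cells co-treated with a PPAR-delta agonist as stimulator during compound exposure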); settings: HEK293T PPARd-UAS-bla, beta-lactamase FRET ratio, 18 h; 460 nm channel
# Procedure, shortened: (§1)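 Antagonist-mode qHTS using GeneBLAzer PPAR-delta-UAS-bla HEK293T cells; compound exposure 18 hrs at 37 C over a titration. Ratiometric CCF4 fluorescence at 460/530 nm; concentration-response points fitted to the Hill equation.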
# [9] = target: Peroxisome proliferator-activated receptor delta (Homo sapiens) (UniProt Q03181); test: as above
# Procedure, shortened: as §1
# [10] = target: Peroxisome proliferator-activated receptor gamma (Homo sapiens) (UniProt P37231); test: qHTS assay for small molecule agonists of peroxisome proliferator-activated receptor gamma signaling (AID 588536; active = well fitted curve in the direction sought with a large enough effect in the signal ratio, with a control signal flat, not every such curve was filed as active; the % refers to the signal ratio;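 note: 0% = DMSO basal wells and 100% = rosiglitazone at 2 µM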)
# Peroxisome proliferator-activated receptor gamma (Homo sapiens), sequence (P37231 whole entry, looked up): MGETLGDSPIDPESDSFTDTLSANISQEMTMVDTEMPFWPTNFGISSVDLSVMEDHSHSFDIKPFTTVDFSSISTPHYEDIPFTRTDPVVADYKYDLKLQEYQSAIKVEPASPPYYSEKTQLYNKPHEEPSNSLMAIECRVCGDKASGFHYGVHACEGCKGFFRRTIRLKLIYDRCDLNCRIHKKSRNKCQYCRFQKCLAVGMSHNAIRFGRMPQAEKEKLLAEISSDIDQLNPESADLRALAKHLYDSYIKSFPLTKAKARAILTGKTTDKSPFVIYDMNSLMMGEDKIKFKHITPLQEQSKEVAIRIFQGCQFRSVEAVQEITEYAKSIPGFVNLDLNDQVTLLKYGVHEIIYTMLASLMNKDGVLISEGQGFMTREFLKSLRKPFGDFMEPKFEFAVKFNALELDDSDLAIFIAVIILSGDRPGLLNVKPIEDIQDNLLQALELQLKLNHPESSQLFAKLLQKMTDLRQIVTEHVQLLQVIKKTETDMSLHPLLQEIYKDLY
# Procedure, shortened: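 Cells were plated and held 6–6.5 h at 37 C, then compounds were added as a titration series. After a further 16 h, CCF4 dye was loaded for 2 h at room temperature and emission at 460/530 nm recorded.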
# [11] = target: Peroxisome proliferator-activated receptor gamma (Homo sapiens) (UniProt P37231); test: qHTS assay for small molecule antagonists of peroxisome proliferator-activated receptor gamma signaling (AID 588537; active = well fitted inhibition curve with a large enough effect in the signal ratio, with a control signal flat, not every such curve was filed as active; the % refers to the signal ratio;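 note: reporter cells co-stimulated with 50 nM rosiglitazone agonist during compound treatment; % of control where 0% means no effect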)
# Procedure, shortened: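 Cell-based beta-lactamase assay; GW9662 served as the antagonist control. Stimulation used rosiglitazone, final 50 nM, 16 h, 37 C.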
# [12] = target: Vitamin D3 receptor (Homo sapiens) (UniProt P11473); test: qHTS assay for small molecule agonists of vitamin D receptor signaling (AID 588543);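 note: 0% = DMSO basal and 100% = reference agonist control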
# Vitamin D3 receptor (Homo sapiens), sequence (P11473 whole entry, looked up): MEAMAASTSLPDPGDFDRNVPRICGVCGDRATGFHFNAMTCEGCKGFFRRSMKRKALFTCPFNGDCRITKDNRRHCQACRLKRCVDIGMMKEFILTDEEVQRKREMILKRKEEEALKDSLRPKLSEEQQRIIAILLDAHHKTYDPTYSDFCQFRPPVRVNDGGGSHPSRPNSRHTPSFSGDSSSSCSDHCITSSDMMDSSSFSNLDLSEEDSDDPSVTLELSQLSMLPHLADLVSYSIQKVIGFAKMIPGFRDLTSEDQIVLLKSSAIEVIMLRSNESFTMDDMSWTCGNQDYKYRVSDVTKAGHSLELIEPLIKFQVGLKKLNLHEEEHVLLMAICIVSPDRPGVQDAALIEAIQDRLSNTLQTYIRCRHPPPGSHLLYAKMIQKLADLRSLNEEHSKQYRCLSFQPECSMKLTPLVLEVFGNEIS
# Procedure, shortened: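 β-lactamase reporter, VDR-UAS-bla HEK293T, agonist mode. Cells plated 5 h at 37 °C, compound titration 16 h at 37 °C, CCF4 dye 2 h RT, ratio 460/530 nm. Hill fit → EC50, efficacy vs 50 nM 1α,25-(OH)2D3.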
# [13] = qHTS assay for small molecule agonists of retinoid X receptor alpha signaling (AID 588544); settings: HEK293T RXRa-UAS-bla, beta-lactamase reporter, 18 h; 530 nm emission;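 for activation: 0% = DMSO basal wells and 100% = reference agonist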
# [14] = target: Thyroid hormone receptor beta (Homo sapiens) (UniProt P10828); test: qHTS assay for small molecule agonists of thyroid hormone receptor beta signaling (AID 588545);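 note: 0% = DMSO only and 100% = 10 nM T3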
# Thyroid hormone receptor beta (Homo sapiens), sequence (P10828 whole entry, looked up): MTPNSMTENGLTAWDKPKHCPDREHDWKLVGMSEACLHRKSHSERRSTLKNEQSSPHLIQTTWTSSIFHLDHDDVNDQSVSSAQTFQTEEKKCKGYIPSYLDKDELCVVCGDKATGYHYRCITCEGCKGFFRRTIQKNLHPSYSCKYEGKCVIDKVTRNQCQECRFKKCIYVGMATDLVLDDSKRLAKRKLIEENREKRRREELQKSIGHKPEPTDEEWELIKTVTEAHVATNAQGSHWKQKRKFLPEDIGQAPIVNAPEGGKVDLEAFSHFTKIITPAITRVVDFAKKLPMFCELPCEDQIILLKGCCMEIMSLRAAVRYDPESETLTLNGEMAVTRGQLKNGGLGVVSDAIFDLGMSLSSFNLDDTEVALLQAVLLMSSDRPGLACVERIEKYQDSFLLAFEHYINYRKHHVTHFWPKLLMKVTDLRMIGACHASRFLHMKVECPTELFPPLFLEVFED
# Procedure, shortened: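 Beta-lactamase reporter activity under TR response element control is measured in HEK 293 cells after 18 hrs compound exposure. Signal is ratiometric CCF4 fluorescence, 460/530 nm.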
# [15] = qHTS assay for small molecule antagonists of retinoid X receptor alpha signaling (AID 588546; active = well fitted inhibition curve with a large enough effect in the signal ratio, with a control signal flat, not every such curve was filed as active; the % refers to the signal ratio); settings: HEK293T RXRa-UAS-bla, beta-lactamase ratio, antagonist mode; measured here: W530 green channel, cytotoxicity proxy
# Procedure, shortened: (§2)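 Beta-lactamase reporter inhibition, read as CCF4 fluorescence ratio (ex 405, em 460/530 nm) after 2 h at RT. HEK293T UAS-bla cells, 2500/well, were stimulated with 9-cis-RA at 500 or 100 nM final alongside test compound for 18 h at 37 C.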
# [16] = target: Retinoic acid receptor RXR-alpha (Homo sapiens) (UniProt P19793); test: as above; settings: HEK293T RXRa-UAS-bla, beta-lactamase ratio, antagonist mode
# Retinoic acid receptor RXR-alpha (Homo sapiens), sequence (P19793 whole entry, looked up): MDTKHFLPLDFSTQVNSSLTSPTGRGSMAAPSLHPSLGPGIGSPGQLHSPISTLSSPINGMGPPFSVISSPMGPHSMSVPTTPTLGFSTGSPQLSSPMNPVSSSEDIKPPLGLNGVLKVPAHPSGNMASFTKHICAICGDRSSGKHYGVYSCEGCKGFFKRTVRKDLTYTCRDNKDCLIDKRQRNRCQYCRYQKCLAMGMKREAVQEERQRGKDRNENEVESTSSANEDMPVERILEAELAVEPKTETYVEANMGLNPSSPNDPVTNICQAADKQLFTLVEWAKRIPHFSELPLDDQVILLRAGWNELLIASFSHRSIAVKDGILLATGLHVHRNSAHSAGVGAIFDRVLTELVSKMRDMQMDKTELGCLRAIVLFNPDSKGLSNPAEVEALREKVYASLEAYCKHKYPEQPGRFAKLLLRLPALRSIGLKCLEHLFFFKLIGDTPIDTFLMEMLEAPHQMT
# Procedure, shortened: as §2
# [17] = target: Thyroid hormone receptor beta (Homo sapiens) (UniProt P10828); test: qHTS assay for small molecule antagonists of thyroid hormone receptor beta signaling (AID 588547; active = well fitted inhibition curve with a large enough effect in the signal ratio, with a control signal flat, not every such curve was filed as active; the % refers to the signal ratio); settings: TR-UAS-bla HEK293, beta-lactamase ratio, antagonist mode, 18 h
# Procedure, shortened: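 Inhibition of T3-driven (0.4nM final) beta-lactamase reporter activity was measured over 0.59 nM to 92 uM compound after 18 h at 37 C. The cells were GripTite HEK293 TR-UAS-bla in charcoal/dextran-stripped serum, with CCF4 ratio read-out and IC50 from Hill fits.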
# [18] = qHTS assay for small molecule activators of the p53 signaling pathway (AID 651743; active = well fitted activation curve with a large enough effect in the signal ratio, not every such curve was filed as active; the % refers to the signal ratio; note: series mostly up to about 92 µM; % of control where 0% means no effect); settings: HCT-116 p53RE-bla, beta-lactamase FRET ratio, 16 h; activation: stronger effect = higher value
# Procedure, shortened: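 A beta-lactamase reporter under p53 response element control, stably carried by HCT-116 cells, reported pathway activation. Test compounds were applied for 16 hours at 37 C, and fluorescence was measured 2 hours after adding the B/G FRET substrate.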
# [19] = qHTS assay for small molecule activators of the nuclear factor-kappa B (NF-kB) signaling pathway (AID 651749; active = well fitted activation curve with a large enough effect in the signal ratio; the % refers to the signal ratio; note: series mostly up to about 77 µM; % of control where 0% means no effect); settings: NF-kB-bla ME-180 cells, beta-lactamase FRET ratio, 16 h; activation: stronger effect = higher value
# Procedure, shortened: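 FRET-based beta-lactamase detection in ME-180 cells reports NF-kB response-element-driven transcription following overnight (16 hr) compound treatment.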
# [20] = qHTS assay for environmental chemicals that activate the Aryl hydrocarbon Receptor (AhR) signaling pathway (AID 651777; active = well fitted curve in the direction sought with a large enough effect; an effect the other way counts as inactive or inconclusive; note: % of control where 0% means no effect; nearly all actives have a fitted effect of over 15% in size); settings: 1A2-DRE human hepatoma cells, luciferase, 24 h; activation: stronger effect = higher value
# Procedure, shortened: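 AhR activation is scored as a rise in luciferase from a stable DRE–CYP1A2 promoter construct in human hepatoma cells. Treatment lasts 24 hr at 37 C; detection uses One-Glo after 30 min at room temperature.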
# [21] = target: Peroxisome proliferator-activated receptor alpha (Homo sapiens) (UniProt Q07869); test: qHTS assay for small molecule agonists of the peroxisome proliferator-activated receptor alpha (PPARalpha) signaling pathway (AID 651778; active = well fitted curve in the direction sought with a large enough effect; an effect the other way counts as inactive or inconclusive; note: % of control where 0% means no effect); settings: PathHunter PPARalpha complementation, chemiluminescence, 6 h; max response: stronger effect = higher value
# Procedure, shortened: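 Chemiluminescence from complemented enzyme reported PPARalpha activation in cells after 6 hr of compound treatment at 37 C. The detection reagent was incubated for 60 min at room temperature, and compounds were scored as agonists.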
# [22] = qHTS assay for small molecule agonists of the antioxidant response element (ARE) signaling pathway measured by Nrf2-dependant transcriptional activity (AID 720636; active = well fitted curve in the direction sought with a large enough effect in the repeat runs; an effect the other way counts as inactive or inconclusive;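 note: HepG2 cells with an ARE-driven luciferase reporter; % of control where 0% means no effect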)
# Procedure, shortened: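 First, ARE-luc HepG2 cells attached for 6 hr at 37 C in 1% dialyzed FBS medium. Next, compound or DMSO was added and incubated 16 hr. Finally, ONE-Glo reagent was added and luminescence measured after 30 min.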
# [23] = qHTS assay for small molecule agonists of the antioxidant response element (ARE) signaling pathway measured by Nrf2-dependant transcriptional activity - cell viability counter screen (AID 720653; active = well fitted curve in the direction sought with a large enough effect in the repeat runs; an effect the other way counts as inactive or inconclusive; note: % is set by controls: 0 for no effect and ±100 for the full control effect); settings: ARE-bla HepG2 viability, CellTiter-Glo ATP luminescence, 16 h; max response: stronger effect = lower value
# Procedure, shortened: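 Cytotoxicity counter screen: intracellular ATP quantified by CellTiter-Glo luminescence in the same ARE-bla HepG2 plates, after 16 h compound exposure and a 2 h beta-lactamase substrate step.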
# [24] = qHTS assay for cell viability of HEK293 cells (AID 743288; active = well fitted curve in the direction sought with a large enough effect; an effect the other way counts as inactive or inconclusive; note: % is set by controls: 0 for no effect and ±100 for the full control effect; nearly all actives have a fitted effect of over 50% in size); settings: ATP luminescence (CellTiter-Glo), 18 h; max response: stronger effect = lower value
# Procedure, shortened: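 ATP luminescence (CellTiter-Glo) reports metabolically competent cell number after parental HEK293 cells, 2,000/well, were treated with DMSO-dissolved compounds for 18 h at 37 C; reagent incubation 30 min, room temperature.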
# [25] = qHTS assay for cell viability of the p53RE-bla HCT-116 cell line (AID 743292; active = well fitted curve in the direction sought with a large enough effect; an effect the other way counts as inactive or inconclusive; note: % is set by controls: 0 for no effect and ±100 for the full control effect; nearly all actives have a fitted effect of over 55% in size)
# Procedure, shortened: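 Quantitative high-throughput format: compounds in DMSO were pinned onto p53RE-bla HCT-116 cells (4,000/well) and incubated 16 h at 37 C. Total intracellular ATP, read by CellTiter-Glo luminescence, reflects viable cell number.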
# [26] = target: Nuclear receptor subfamily 1 group I member 2 (Rattus norvegicus) (UniProt Q9R1A7); test: qHTS assay for small molecule activators of the rat pregnane X receptor (rPXR) signaling pathway (AID 651751; call rule not given here; note: 0% is about no effect); settings: rPXR reporter cells, luciferase (One-Glo), 24 h
# [27] = qHTS assay for small molecule activators of the human pregnane X receptor (PXR) signaling pathway (AID 720659; call rule not given here; note: 0% is about no effect)
# [28] = target: Vitamin D3 receptor (Homo sapiens) (UniProt P11473); test: qHTS assay for small molecule antagonists of vitamin D receptor signaling (AID 588541)
# Procedure, shortened: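 Antagonist-mode beta-lactamase reporter assay: HEK293T VDR-UAS-bla cells were exposed to titrated compound alongside 1-alpha,25-dihydroxyvitamin D3 at 3 nM final for 16 h. Values were normalized to the 50 nM agonist control and DMSO basal, with IC50 and efficacy from Hill equation fits.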
# [29] = target: Retinoic acid receptor RXR-alpha (Homo sapiens) (UniProt P19793); test: qHTS assay for small molecule agonists of retinoid X receptor alpha signaling (AID 588544);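 for activation: 0% = DMSO basal wells and 100% = reference agonist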
# [30] = qHTS assay for small molecule agonists of the antioxidant response element (ARE) signaling pathway (AID 651741; active = well fitted activation curve with a large enough effect in the signal ratio; the % refers to the signal ratio; note: % of control where 0% means no effect)
# Procedure, shortened: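 Agonist activity is measured as ARE-driven beta-lactamase expression in a stable HepG2 reporter line, using 16 h compound treatment at 37 C and a FRET substrate fluorescence readout after 2 h.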
compound,measurement,setting,value
CCCCCCCC[Si](Cl)(Cl)Cl,Potency,[1],inactive
same,Potency,[2],inactive
same,activation,[3],3.85% (inactive)
same,outcome,[4],inactive
same,Potency,[5],inactive
same,activation,[6],-0.511% (inactive)
same,Potency,[7],inactive
same,max response,[8],-4.76%
same,Potency,[9],inactive
same,outcome,[10],inactive
same,Potency,[11],inactive
same,outcome,[12],inactive
same,max response,[13],-7.78%
same,Potency,[14],inactive
same,max response,[15],-3.5%
same,max response,[16],-13.9% (inactive)
same,activity change % (negative = inhibition),[17],-0.14% (inactive)
same,activation,[18],0.514% (inactive)
same,activation,[19],-3.66% (inactive)
same,activation,[20],3.53% (inactive)
same,max response,[21],-0.623% (inactive)
same,Potency,[22],inactive
same,max response,[23],-9.8% (inactive)
same,max response,[24],-3.47% (inactive)
same,Potency,[25],inactive
same,max response,[26],0.644% (inactive)
same,outcome,[27],inactive
Cc1ccc(C(=O)c2ccccc2)cc1,Potency,[1],inactive
same,Potency,[2],inactive
same,activation,[3],1.33% (inactive)
same,outcome,[4],inactive
same,Potency,[5],inactive
same,activation,[6],2.58% (inactive)
same,Potency,[7],inactive
same,max response,[8],-13.1%
same,Potency,[9],inactive
same,outcome,[10],inactive
same,Potency,[28],inactive
same,max response,[13],0.662%
same,Potency,[29],inactive
same,Potency,[14],inactive
same,max response,[15],9.26%
same,max response,[16],-15.9% (inactive)
same,activity change % (negative = inhibition),[17],-19.1% (inactive)
same,Potency,[30],inactive
same,activation,[18],3.79% (inactive)
same,activation,[19],0.979% (inactive)
same,activation,[20],-0.234% (inactive)
same,max response,[21],-3.56% (inactive)
same,max response,[23],-0.957% (inactive)
same,max response,[24],-2.28% (inactive)
same,Potency,[25],inactive
same,max response,[26],3.11% (inactive)

# From PubChem BioAssay (NCATS)
